Source: PubChem BioAssay (EPA / NIEHS)
Records with an inconclusive call do not appear. The source made the active and inactive calls. The calls were made as follows, unless noted: active = hit-call score of the fitted dose curve at least 0.9, where 1 is the maximum; inactive = score below 0.9.

Experiments:
[1] = molecular target: Paired box protein Pax-6 (Homo sapiens) (UniProt P26367); test: ATG_Pax6_CIS: Attagene CIS-FACTORIAL HepG2 Assay for human Paired Box 6 (PAX6) (AID 2282956); settings: HepG2 CIS-FACTORIAL PAX6 reporter transcription, RNA readout; actives raise or lower the signal
Procedure, shortened: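 Read-out is reporter transcript level, measured by RT-PCR with fluorescent primer extension and capillary electrophoresis after 24 h dosing of transfected HepG2 cells. Activity in either direction fitted relative to DMSO control.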

[2] = ATG_PXRE_CIS: Attagene CIS-FACTORIAL HepG2 Assay for human Pregnane X Receptor Element (PXRE) (AID 2282957); settings: HepG2 Attagene CIS-FACTORIAL PXRE reporter, mRNA; actives raise or lower the signal
Procedure, shortened: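 Fluorescent capillary electrophoresis of amplified reporter cDNA gave the signal, collected 24 h after dosing HepG2 cells that held transfected cis-element reporter constructs.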

[3] = ATG_PPRE_CIS: Attagene CIS-FACTORIAL HepG2 Assay for human Peroxisome Proliferator-activated Response Element (PPRE) (AID 2282958); settings: HepG2 PPRE cis-element reporter, Attagene transcription factor profiling; actives raise or lower the signal
Procedure, shortened: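 Read-out: fluorescent reporter mRNA fragments resolved by capillary electrophoresis after RT-PCR. HepG2 cells carried transiently transfected PPRE-driven cis reporter constructs and were dosed for 24 h; gain or loss of signal fitted relative to DMSO.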

[4] = ATG_RORE_CIS: Attagene CIS-FACTORIAL HepG2 Assay for human RAR-related Orphan Receptor Element (RORE) (AID 2282959); settings: HepG2 Attagene cis-factorial RORE reporter, mRNA; actives raise or lower the signal
Procedure, shortened: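 Readout: fluorescent reporter mRNA by RT-PCR plus capillary electrophoresis, 24 h after dosing transfected HepG2 cells. Endogenous transcription factor activity on a cis promoter element is measured. Gain or loss of signal fitted against DMSO.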

[5] = ATG_Sox_CIS: Attagene CIS-FACTORIAL HepG2 Assay for human SRY-box transcription factor (SOX) (AID 2282960); settings: HepG2 Attagene cis-factorial SOX reporter, mRNA; actives raise or lower the signal
Procedure, shortened: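 Read-out: fluorescent RT-PCR products of SOX1-linked reporter transcripts resolved by capillary electrophoresis, fitted bidirectionally against DMSO. Transiently transfected HepG2 cells, 24 h after chemical exposure, endogenous transcription factor activity.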

[6] = molecular target: Transcription factor Sp1 (Homo sapiens) (UniProt P08047); test: ATG_Sp1_CIS: Attagene CIS-FACTORIAL HepG2 Assay for human Specificity Protein 1 (Sp1) (AID 2282961); settings: HepG2 Sp1 cis-reporter transcription, actives raise or lower the signal
Procedure, shortened: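 Read-out: fluorescence of 6-FAM-labeled, HpaI-digested RT-PCR products separated by capillary electrophoresis. HepG2 cells carried transfected cis-element reporter units and were exposed to chemicals for 24 h; gain or loss of signal fitted relative to DMSO.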

[7] = ATG_SREBP_CIS: Attagene CIS-FACTORIAL HepG2 Assay for human Sterol Regulatory Element Binding (SREBP) (AID 2282962); settings: HepG2 Attagene cis-factorial SREBP reporter, mRNA; actives raise or lower the signal
Procedure, shortened: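 Endogenous SREBP activity read as cis-element-driven reporter transcript in transiently transfected HepG2, 24 h post-dosing; quantified via RT-PCR plus capillary electrophoresis of fluorescent fragments. Gain or loss of signal fitted relative to DMSO baseline.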

[8] = molecular target: Signal transducer and activator of transcription 3 (Homo sapiens) (UniProt P40763); test: ATG_STAT3_CIS: Attagene CIS-FACTORIAL HepG2 Assay for human Signal Transducer and Activator of Transcription 3 (STAT3) (AID 2282963); settings: HepG2, Attagene cis-factorial STAT3 reporter transcription; actives raise or lower the signal
Procedure, shortened: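 Readout is reporter transcript quantified by RT-PCR and capillary electrophoresis, with 6-FAM primer extension and HpaI digestion. Total RNA is taken 24 h after dosing transiently transfected HepG2 carrying cis-regulated reporter units. Bidirectional fit against DMSO.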

[9] = ATG_TA_CIS: Attagene CIS-FACTORIAL HepG2 Assay for human TA Basal Promoter (AID 2282964); settings: HepG2 Attagene CIS-factorial TA basal promoter reporter; actives raise or lower the signal
Procedure, shortened: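 Transfected HepG2, 24 h compound exposure; RNA → RT-PCR → FAM primer extension → HpaI cut → CE fluorescence. Gain/loss-of-signal fitted against DMSO negative control. Background-control readout.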

[10] = ATG_TCF_b_cat_CIS: Attagene CIS-FACTORIAL HepG2 Assay for human T-Cell-Factor with beta-catenin (TCF/b-cat) (AID 2282965); settings: HepG2 TCF/beta-catenin cis-reporter transcription, actives raise or lower the signal
Procedure, shortened: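 Endogenous TCF/LEF activity read as reporter transcript level via RT-PCR and capillary electrophoresis fluorescence in transfected HepG2, 24 h exposure; gain or loss of signal fitted against DMSO controls.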

[11] = ATG_TAL_CIS: Attagene CIS-FACTORIAL HepG2 Assay for human TAL Basal Promoter (AID 2282966); settings: HepG2 Attagene cis-factorial TAL promoter reporter; actives raise or lower the signal;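 also: background control endpoint measuring basal TAL promoter reporter mRNA not a specific factor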
Procedure, shortened: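 Transiently transfected HepG2 (cis-regulated reporter units), 24 h treatment, mRNA read by fluorescent CE after RT-PCR; bidirectional fit, DMSO baseline.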

[12] = ATG_TGFb_CIS: Attagene CIS-FACTORIAL HepG2 Assay for human Transforming Growth Factor (TGF) (AID 2282967); settings: HepG2 Attagene CIS TGFb reporter, mRNA transcription; actives raise or lower the signal
Procedure, shortened: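 Readout: fluorescently labeled reporter cDNA fragments resolved by capillary electrophoresis after RT-PCR. Transfected HepG2 cells dosed for 24 h; endogenous TF activity at TGFB1-linked cis element; gain or loss fitted relative to DMSO.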

[13] = molecular target: Estrogen receptor (Homo sapiens) (UniProt P03372); test: ATG_ERa_TRANS: Attagene TRANS-FACTORIAL HepG2 Assay for human Estrogen Receptor alpha (ERa) (AID 2282970; active = hit-call score of the fitted dose curve at least 0.9, where 1 is the maximum); settings: HepG2 Attagene TRANS ERa GAL4 reporter, mRNA
Procedure, shortened: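 One of 30 multiplexed endpoints from a HepG2 TRANS system, this one reports ERa-Gal4-driven reporter mRNA. Transcripts were quantified 24 hours post-dosing by fluorescent RT-PCR and capillary electrophoresis, with activity scored as induction over DMSO.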

[14] = molecular target: X-box-binding protein 1 (Homo sapiens) (UniProt P17861); test: ATG_Xbp1_CIS: Attagene CIS-FACTORIAL HepG2 Assay for human X-box Binding Protein 1 (XBP1) (AID 2282972); settings: HepG2 XBP1 cis-element reporter, Attagene multiplex; actives raise or lower the signal
Procedure, shortened: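 Reporter transcripts were quantified by RT-PCR with fluorescent primer extension and capillary electrophoresis after 24 h chemical exposure. Cells: transiently transfected HepG2 carrying cis-regulated reporter constructs; data fitted bidirectionally relative to DMSO.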

[15] = ATG_GAL4_TRANS: Attagene TRANS-FACTORIAL HepG2 Assay for GAL4 (Internal Marker) (AID 2282976; active = hit-call score of the fitted dose curve at least 0.9, where 1 is the maximum); settings: HepG2 Attagene TRANS GAL4 internal marker reporter
Procedure, shortened: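 HepG2 cells transiently transfected with multiplexed GAL4-UAS reporter constructs were dosed for 24 h. Reporter mRNA was measured by RT-PCR, 6-FAM primer extension, HpaI digestion and capillary electrophoresis, and gain of signal was fitted relative to DMSO.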

[16] = ATG_VDRE_CIS: Attagene CIS-FACTORIAL HepG2 Assay for human Vitamin D Receptor Element (VDRE) (AID 2282968); settings: HepG2 VDRE cis-reporter transcription, actives raise or lower the signal
Procedure, shortened: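 Readout is VDRE-driven reporter mRNA reflecting endogenous factor activity in human HepG2 cells, sampled 24 h post-dose. Quantification used labelled RT-PCR products separated by capillary electrophoresis; bidirectional analysis relative to DMSO.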

[17] = ATG_M_19_TRANS: Attagene TRANS-FACTORIAL HepG2 Assay for M19 Transcription Factor (Internal Marker) (AID 2282974; active = hit-call score of the fitted dose curve at least 0.9, where 1 is the maximum); settings: HepG2 Attagene TRANS-FACTORIAL M19 internal marker reporter
Procedure, shortened: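 24 h chemical exposure of transiently transfected HepG2 (MRTU library). RNA → oligo(dT) RT → PCR → 6-FAM labelling → HpaI cut → CE fluorescence. Positive-direction fit vs DMSO baseline; background internal-marker readout.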

[18] = molecular target: Steroid hormone receptor ERR1 (Homo sapiens) (UniProt P11474); test: ATG_ERRa_TRANS: Attagene TRANS-FACTORIAL HepG2 Assay for human Estrogen-Related Receptor alpha (ERRa) (AID 2282971; active = hit-call score of the fitted dose curve at least 0.9, where 1 is the maximum); settings: HepG2 Attagene TRANS reporter, ERRa transactivation
Procedure, shortened: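 HepG2 cells transiently transfected with multiplexed GAL4-UAS reporter units reading chimeric ERRa-Gal4 activity; 24 h compound exposure. Reporter mRNA measured by RT-PCR, 6-FAM labelling, HpaI digest and capillary electrophoresis; gain of signal fitted versus DMSO baseline.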

[19] = ATG_PBREM_CIS: Attagene CIS-FACTORIAL HepG2 Assay for human Phenobarbital-responsive Enhancer Module (PBREM) (AID 2282955); settings: HepG2 PBREM cis-reporter, Attagene multiplexed transcription; actives raise or lower the signal
Procedure, shortened: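 Reporter mRNA read by RT-PCR, 6-FAM primer extension, HpaI digestion and capillary electrophoresis. Transfected HepG2 cells, 24 h compound exposure. Gain or loss of signal fitted bidirectionally relative to DMSO baseline.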

Measured: AC50

Sequence of Estrogen receptor (Homo sapiens) (P03372 whole entry, looked up, the tested form may be a part): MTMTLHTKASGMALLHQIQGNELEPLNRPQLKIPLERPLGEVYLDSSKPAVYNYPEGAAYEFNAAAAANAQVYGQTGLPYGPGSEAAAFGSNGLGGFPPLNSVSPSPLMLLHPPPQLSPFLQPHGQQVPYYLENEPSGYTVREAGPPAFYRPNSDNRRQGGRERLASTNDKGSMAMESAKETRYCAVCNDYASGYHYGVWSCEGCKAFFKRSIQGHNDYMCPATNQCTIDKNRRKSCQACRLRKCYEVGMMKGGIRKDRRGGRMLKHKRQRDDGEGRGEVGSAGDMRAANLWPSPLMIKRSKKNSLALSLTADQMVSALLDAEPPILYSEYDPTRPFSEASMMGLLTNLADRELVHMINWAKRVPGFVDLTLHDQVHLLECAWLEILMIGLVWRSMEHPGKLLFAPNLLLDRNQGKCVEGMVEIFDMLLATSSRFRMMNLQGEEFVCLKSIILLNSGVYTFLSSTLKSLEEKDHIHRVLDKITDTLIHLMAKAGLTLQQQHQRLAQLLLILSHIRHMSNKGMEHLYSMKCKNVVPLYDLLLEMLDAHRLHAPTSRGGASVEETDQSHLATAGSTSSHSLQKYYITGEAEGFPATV
Sequence of Paired box protein Pax-6 (Homo sapiens) (P26367 whole entry, looked up): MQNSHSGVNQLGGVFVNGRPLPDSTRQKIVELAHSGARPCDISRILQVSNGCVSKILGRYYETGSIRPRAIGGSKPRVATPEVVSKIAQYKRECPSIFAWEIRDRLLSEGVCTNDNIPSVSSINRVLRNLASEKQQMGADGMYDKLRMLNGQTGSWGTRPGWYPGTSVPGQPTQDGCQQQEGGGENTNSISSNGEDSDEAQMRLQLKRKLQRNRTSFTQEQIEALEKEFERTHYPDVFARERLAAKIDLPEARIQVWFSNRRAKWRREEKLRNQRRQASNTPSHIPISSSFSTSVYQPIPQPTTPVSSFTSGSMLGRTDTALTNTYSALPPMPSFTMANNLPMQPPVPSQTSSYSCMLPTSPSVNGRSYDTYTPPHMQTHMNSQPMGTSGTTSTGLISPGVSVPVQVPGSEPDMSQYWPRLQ
Sequence of Transcription factor Sp1 (Homo sapiens) (P08047 whole entry, looked up): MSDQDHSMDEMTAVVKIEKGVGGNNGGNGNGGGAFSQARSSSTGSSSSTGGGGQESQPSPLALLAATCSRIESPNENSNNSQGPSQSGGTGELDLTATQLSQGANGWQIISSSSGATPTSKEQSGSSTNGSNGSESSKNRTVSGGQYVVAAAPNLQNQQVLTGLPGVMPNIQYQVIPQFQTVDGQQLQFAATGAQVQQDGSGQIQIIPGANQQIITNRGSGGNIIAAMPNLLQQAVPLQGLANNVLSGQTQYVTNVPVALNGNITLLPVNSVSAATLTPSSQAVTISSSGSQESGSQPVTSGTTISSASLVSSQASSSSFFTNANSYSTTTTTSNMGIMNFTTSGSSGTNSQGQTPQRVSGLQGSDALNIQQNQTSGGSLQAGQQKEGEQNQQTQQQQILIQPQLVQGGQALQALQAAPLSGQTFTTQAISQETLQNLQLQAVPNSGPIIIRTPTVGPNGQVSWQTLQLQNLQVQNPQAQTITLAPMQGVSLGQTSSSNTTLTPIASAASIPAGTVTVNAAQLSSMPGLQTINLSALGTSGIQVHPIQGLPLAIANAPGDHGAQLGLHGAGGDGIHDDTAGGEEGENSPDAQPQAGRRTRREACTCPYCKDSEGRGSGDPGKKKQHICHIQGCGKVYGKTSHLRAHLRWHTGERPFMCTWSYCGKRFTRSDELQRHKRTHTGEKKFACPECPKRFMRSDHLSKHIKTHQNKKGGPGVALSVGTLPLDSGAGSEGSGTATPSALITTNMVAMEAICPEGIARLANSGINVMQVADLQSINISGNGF
Sequence of X-box-binding protein 1 (Homo sapiens) (P17861 whole entry, looked up): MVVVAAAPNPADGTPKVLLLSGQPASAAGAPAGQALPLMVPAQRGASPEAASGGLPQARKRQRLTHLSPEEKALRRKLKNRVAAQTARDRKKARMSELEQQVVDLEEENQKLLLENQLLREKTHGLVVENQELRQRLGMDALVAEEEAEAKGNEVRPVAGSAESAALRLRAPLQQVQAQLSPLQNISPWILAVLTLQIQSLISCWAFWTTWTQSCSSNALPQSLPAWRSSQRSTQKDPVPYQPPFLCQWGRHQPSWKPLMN
Sequence of Signal transducer and activator of transcription 3 (Homo sapiens) (P40763 whole entry, looked up): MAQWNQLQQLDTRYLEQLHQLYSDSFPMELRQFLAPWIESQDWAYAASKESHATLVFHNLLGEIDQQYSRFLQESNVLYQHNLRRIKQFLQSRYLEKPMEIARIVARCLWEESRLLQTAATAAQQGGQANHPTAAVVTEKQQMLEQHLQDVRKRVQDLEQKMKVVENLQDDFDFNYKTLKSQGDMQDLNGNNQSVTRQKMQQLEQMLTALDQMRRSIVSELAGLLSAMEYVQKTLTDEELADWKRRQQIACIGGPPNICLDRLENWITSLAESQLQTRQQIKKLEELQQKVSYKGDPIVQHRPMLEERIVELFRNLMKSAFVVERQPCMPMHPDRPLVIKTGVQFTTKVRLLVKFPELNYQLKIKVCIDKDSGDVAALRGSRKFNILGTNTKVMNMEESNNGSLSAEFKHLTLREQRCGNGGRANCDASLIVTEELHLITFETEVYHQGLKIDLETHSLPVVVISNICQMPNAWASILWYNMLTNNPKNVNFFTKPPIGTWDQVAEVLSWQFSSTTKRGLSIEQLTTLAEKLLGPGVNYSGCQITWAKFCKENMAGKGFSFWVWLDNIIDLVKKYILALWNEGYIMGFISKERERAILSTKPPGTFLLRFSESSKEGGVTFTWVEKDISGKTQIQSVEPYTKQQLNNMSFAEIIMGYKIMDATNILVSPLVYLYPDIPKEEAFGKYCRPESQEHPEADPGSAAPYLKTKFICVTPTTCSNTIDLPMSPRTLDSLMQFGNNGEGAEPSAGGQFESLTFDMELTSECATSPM
Sequence of Steroid hormone receptor ERR1 (Homo sapiens) (P11474 whole entry, looked up, the tested form may be a part): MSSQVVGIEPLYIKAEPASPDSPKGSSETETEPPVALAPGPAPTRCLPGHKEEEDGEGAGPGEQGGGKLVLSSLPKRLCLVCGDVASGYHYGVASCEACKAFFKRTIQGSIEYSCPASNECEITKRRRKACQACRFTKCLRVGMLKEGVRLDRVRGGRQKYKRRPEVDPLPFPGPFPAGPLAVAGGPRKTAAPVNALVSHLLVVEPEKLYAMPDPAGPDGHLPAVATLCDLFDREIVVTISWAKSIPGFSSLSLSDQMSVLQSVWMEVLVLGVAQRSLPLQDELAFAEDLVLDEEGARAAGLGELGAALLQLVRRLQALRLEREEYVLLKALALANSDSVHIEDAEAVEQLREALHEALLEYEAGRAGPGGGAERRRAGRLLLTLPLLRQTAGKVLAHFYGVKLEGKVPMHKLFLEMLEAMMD

c1ccc(C(O[C@@H]2CCCN(CCc3ccc4c(c3)OCO4)C2)c2ccccc2)cc1
active: [1] 44.3 µM | [2] 0.514 µM | [7] 10.7 µM | [9] 55.3 µM | [13] 1.76 µM | [14] 20.9 µM
not listed: [15] | [16] | [17] | [18] | [19]
inactive: all other assays above

CCOC(N)=O
not listed: [3] | [16] | [17] | [18] | [19]
inactive: all other assays above

O=C(NO)C1(NS(=O)(=O)c2ccc(Oc3ccc(F)cc3)cc2)CCOCC1
active: [7] 31.2 µM
not listed: [15] | [17] | [18] | [19]
inactive: all other assays above

CCCC(CCC)C(=O)O
not listed: [3] | [4] | [18] | [19]
inactive: all other assays above

CCCCOC(=O)c1ccccc1
not listed: [13] | [15] | [17] | [18] | [19]
inactive: all other assays above

CCCCCCCCN(C)C
active: [16] 9.07 nM
not listed: [3] | [15] | [19]
inactive: all other assays above

CC1(C)C(=O)N(Cl)C(=O)N1Cl
not listed: [3] | [13] | [15] | [18] | [19]
inactive: all other assays above

CC[C@H](C)C(=O)O[C@H]1C[C@H](O)C=C2C=C[C@H](C)[C@H](CC[C@@H](O)C[C@@H](O)CC(=O)O)[C@H]21
active: [2] 48.1 µM
not listed: [13] | [17] | [18] | [19]
inactive: all other assays above

C[C@]12C=CC(=O)C=C1CC[C@H]1[C@@H]3C[C@@H](O)[C@](O)(C(=O)CO)[C@@]3(C)C[C@H](O)[C@@]12F
active: [13] 37.2 µM
not listed: [15] | [17] | [18] | [19]
inactive: all other assays above

CCCCCCCCCCCCCCCCOS(=O)(=O)O
active: [10] 25.7 µM | [12] 11.5 µM
not listed: [3] | [15]
inactive: all other assays above

CCCCCCCCCC
not listed: [15] | [18] | [19]
inactive: all other assays above

OCCNCCO
not listed: [3] | [4] | [13] | [17] | [19]
inactive: all other assays above

OC(Cn1cncn1)(Cn1cncn1)c1ccc(F)cc1F
not listed: [15] | [18] | [19]
inactive: all other assays above
